Data on 38 compounds can be found in PubChem BioAssay AID651956 (Broad Institute, 2012).

Entries with a potency or affinity are not part of this list. Inconclusive results are not listed. Active and inactive are the calls of the source.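 Rule for the calls: active = in every test run, a fitted half-maximal concentration for signal decrease at or below twice the highest tested concentration; inconclusive = runs disagree, flat 30 to 70% decrease, or poor fit; inactive = the rest.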

The nature of this assay: miR-122 activators in hepatoma reporter cells, dose response, cell-based, Huh7 psiCHECK-miR122, Renilla luciferase, cherry-picked (AID 651956).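 Note: Renilla luciferase from a miR-122 sensor reporter so lower signal means miR-122 activation.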 The settings on record: 48 h; series mostly up to 35 µM.
As for `O=C(Nc1ccc(F)cc1)N1C[C@H]2[C@@H](c3ccccc31)[C@H](CO)N2C(=O)c1ccncc1`, the result was inactive. Under `CCCC(=O)Nc1ccc2c(c1)C(=O)N(C)[C@H]1CC[C@@H](CC(=O)NCCN3CCCCC3)O[C@H]1CO2` stands “inactive”. Under `Clc1ccc(CSc2nnc(-c3ccncc3)o2)c(Cl)c1` stands “inactive”; under `Cc1cc(C(F)F)n2ncc(C(=O)NCCc3ccccc3Cl)c2n1`, “inactive”. In the case of `Cc1cc(C(=O)Nc2ccc3c(c2)C(=O)N(C)[C@H]2CC[C@H](CC(=O)N[C@H](C)c4ccccc4)O[C@H]2CO3)no1`, the compound was called inactive. Under `O=C(CN1CCN(c2nc(-c3ccccc3)cs2)CC1)Nc1ccc2c(c1)OCO2` stands “inactive”; under `C[C@H](CO)N1C[C@H](C)[C@@H](CN(C)Cc2ccc(C(F)(F)F)cc2)Oc2ccc(NS(=O)(=O)c3ccc(Cl)cc3)cc2CC1=O`, “inactive”; under `C[C@H](CO)N1C[C@H](C)[C@H](CN(C)Cc2ccccc2)Oc2cc(/C=C/c3ccccc3)ccc2S1(=O)=O`, “inactive”.

On to `Cc1ccnc(Nc2nc(-c3c(C)nc4sccn34)cs2)c1`, for which the compound was classed as inactive.

On to `CN1C(=O)c2cc(NC(=O)c3cccc(F)c3)ccc2OC[C@H]2O[C@H](CC(=O)N3CCc4ccccc4C3)CC[C@H]21`, for which the compound was called inactive.

Take `CCCNC(=O)C[C@@H]1CC[C@@H]2[C@@H](COc3ccc(NS(=O)(=O)c4ccccc4C)cc3C(=O)N2C)O1`: the outcome was inactive. On to `COc1cccc(C(=O)Nc2ccc3c(c2)C(=O)N(C)[C@@H]2CC[C@@H](CC(=O)NCc4ccc(F)cc4)O[C@@H]2CO3)c1`, for which the outcome was inactive. For the compound `CCCNC(=O)C[C@@H]1CC[C@@H]2[C@@H](COc3ccc(NC(=O)Nc4ccccc4F)cc3C(=O)N2C)O1`, the compound was called inactive. Turning to `CCCCNc1cc(C)nc(NCc2ccccc2)n1`, the compound was classed as inactive. As to `CCCNC(=O)C[C@H]1CC[C@H]2[C@H](COc3ccc(NC(=O)c4ccc(C(F)(F)F)cc4)cc3C(=O)N2C)O1`, the compound was called inactive. Under `C/C=C/c1ccc([C@@H]2[C@@H](CO)N(Cc3ccccn3)[C@H]2CNC(=O)CC)cc1` stands “inactive”; under `CN1C(=O)c2cc(NC(=O)Nc3ccc(Cl)cc3)ccc2OC[C@H]2O[C@H](CC(=O)NCCN3CCCCC3)CC[C@H]21`, “inactive”; under `COCCN(C[C@H]1[C@@H](c2ccccc2)[C@H](CO)N1C(=O)C1CCC1)C(C)=O`, “inactive”.

In the case of `CN(C)CCNC(=O)C1CC(=O)N(c2ccc(F)c(Cl)c2)C1` (stereo not drawn), the result was inactive.

Regarding `CC(C)C(=O)Nc1ccc2c(c1)C(=O)N(C)[C@@H]1CC[C@H](CC(=O)N[C@H](C)c3ccccc3)O[C@@H]1CO2`, the call was inactive. Turning to `COc1cccc(NC(=O)C[C@@H]2CC[C@@H]3[C@@H](COc4ccc(NS(=O)(=O)c5cccc(F)c5)cc4C(=O)N3C)O2)c1`, the outcome was inactive.

For the compound `COc1cccc(C(=O)Nc2ccc3c(c2)C(=O)N(C)[C@H]2CC[C@H](CC(=O)NCc4ccc(F)cc4)O[C@H]2CO3)c1`, the compound was classed as inactive. The entry for `COc1cccc(CNC(=O)C[C@@H]2CC[C@H]3[C@H](COc4ccc(NC(C)=O)cc4C(=O)N3C)O2)c1` is “inactive”; for `COc1ccccc1C(=O)N1C[C@@H]2[C@H](c3ccccc31)[C@H](CO)N2CC1CCCC1` it is “inactive”; for `CO[C@@H]1CN(C)C(=O)c2ccc(NS(=O)(=O)c3ccc(C)cc3)cc2OC[C@@H](C)N(C(=O)NC(C)C)C[C@H]1C` it is “inactive”. The entry for `C[C@@H]1CN([C@H](C)CO)C(=O)c2cccc(NC(=O)c3ccc(-c4nccs4)cc3)c2O[C@H]1CN(C)S(=O)(=O)c1ccc(F)cc1` is “inactive”. Under `O=C(NCC(c1cccnc1)N1CCOCC1)NC1CCCCC1` (stereo not drawn) stands “inactive”. As to `CCN(CC)CCNc1nc(-c2ccccc2)nnc1C(F)(F)F`, the compound was classed as inactive. Under `COC(=O)C[C@H]1CC[C@@H]2[C@@H](COc3ccc(NC(=O)c4cnccn4)cc3C(=O)N2C)O1` stands “inactive”; under `CCNC(=O)C[C@H]1CC[C@H]2[C@H](COc3ccc(NC(=O)Nc4cccc(OC)c4)cc3C(=O)N2C)O1`, “inactive”; under `CC(=O)N1[C@@H](CO)[C@@H](c2ccccc2)[C@@H]1CNC(=O)CN1CCOCC1`, “inactive”. For `O=C(CSc1nc2ccccc2s1)N1CCOCC1`, the outcome was inactive. `COCCN(C[C@@H]1[C@@H](c2ccccc2)[C@H](CO)N1C(=O)C1CCC1)C(C)=O`: the compound was called inactive. The entry for `CC(C)C(=O)Nc1ccc2c(c1)C(=O)N(C)[C@@H]1CC[C@@H](CC(=O)N[C@H](C)c3ccccc3)O[C@@H]1CO2` is “inactive”; for `Cn1c(NC(=O)c2ccco2)c(-c2ccccc2Cl)c(=O)c2ccccc21` it is “inactive”; for `CN(C[C@H]1N[C@@H](CO)[C@H]1c1ccc(-c2ccccc2)cc1)C(=O)C1CCC1` it is “inactive”. The entry for `C/C=C/c1ccc([C@@H]2[C@@H](CO)N[C@@H]2CN(CC)C(=O)CN2CCOCC2)cc1` is “inactive”; for `CCC(=O)N(C)C[C@@H]1[C@@H](c2ccccc2)[C@H](CO)N1Cc1cccnc1` it is “inactive”.
